We go through 28 compounds from the supplement of paper PMC7156485.

Where a name gives a salt, the structure may show the parent alone. ± gives the standard deviation of the averaged measurements.

What all share (settings): concentration: 10 µM; 24 h
Assay [1] concerns HCC1569. Description: cell number relative to DMSO (% of DMSO); higher = more cells (less growth inhibition / toxicity). Put shortly: (§1)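 Using 384-well plates with 800 cells per well in RPMI plus 10% FBS, HCC1569 and TDF cells were exposed to compounds at 10 µM, in triplicate, for 24 h at 37 °C. Imaging of six fields per well at ×10 followed H1.0 and DAPI staining. The reported quantity, H1.0 nuclear intensity or cell number, is a median of replicates given as percent of the plate control, and HCC1569 values were smoothed for positional effects.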

Assay [2] has as its system TDF. The description is as above. Put shortly: as §1
The subject of assay [3] is TDF. Description: H1.0 immunofluorescence intensity relative to DMSO (% of DMSO); higher = stronger H1.0 induction, active = 120 or more. The essentials: as §1
The subject of assay [4] is HCC1569. Description: H1.0 immunofluorescence intensity relative to DMSO (% of DMSO); higher = stronger H1.0 induction, active = 140 or more. Put shortly: as §1
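Throughout, for H1.0 immunofluorescence intensity relative to DMSO: TDF is a line of transformed human dermal fibroblasts of mesenchymal origin.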
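Throughout, for cell number relative to DMSO: TDF denotes transformed human dermal fibroblasts of mesenchymal origin.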

In the case of `CCCCCCCCC=CCCCCCCCCCC(=O)O` [11(Z)-Eicosenoic acid], the cell number in assay [1] and in assay [2] was 105 in each case. For the same compound, the H1.0 immunofluorescence intensity in assay [3] is 98.9 (inactive); in assay [4] it was 101 (inactive).

For the compound `O=C1C(=Cc2ccc(O)c(O)c2)Oc2c1ccc(OC1OC(CO)C(O)C(O)C1O)c2O` (configuration not stated) [Maritimein], the cell number is 99.5 in assay [1] and 94.8 in assay [2]. Besides, the H1.0 immunofluorescence intensity was 102 (inactive) in assay [3] and 99.6 (inactive) in assay [4].

As to `CC12CCC3c4ccc(O)cc4CCC3C1CCC2O` (stereo not drawn) [beta-Estradiol], the values for the cell number in assay [1] and in assay [2] were 90.6 and 89.3, respectively. In addition, the H1.0 immunofluorescence intensity is 101 (inactive) in assay [3] and 95.3 (inactive) in assay [4].

For the compound `CC(C)C(CO)Nc1nc(Nc2cccc(Cl)c2)c2ncn(C(C)C)c2n1` (configuration not stated) [Purvalanol A], the cell number in assay [1] came to 68.8 ± 4.3; in assay [2] it was 61.8 ± 9.4. In addition, the H1.0 immunofluorescence intensity is 98.3 (inactive) in assay [3] and 129 (inactive) in assay [4].

As to `CNc1nc(-c2ccc3c(N)n[nH]c3c2)cc(N2C[C@@H](C(=O)NC3CCCCC3)CC[C@H]2C)n1`, the values for the cell number in assay [1] and in assay [2] were 52.3 and 77.9, respectively. Further, the figures for the H1.0 immunofluorescence intensity in assay [3] and in assay [4] were 115 (inactive) and 161 (active), respectively.

Take `C=C1CC23CC1(O)CCC2C12C=CC(O)C(C)(C(=O)O1)C2C3C(=O)O` (single isomer, unassigned; (+)) [(+)-Gibberellic acid]: the cell number turned out to be 108 in assay [1] and 112 in assay [2]. Besides, the H1.0 immunofluorescence intensity in assay [3] was 98.6 (inactive); in assay [4], 89.5 (inactive).

For the compound `CC(C)(ON=C(C(=O)NC1C(=O)N2C(C(=O)[O-])=C(C[n+]3ccccc3)CSC12)c1csc(N)n1)C(=O)O` (configuration not stated) [Ceftazidime], the cell number in assay [1] and in assay [2] was 103 each time. In addition, the H1.0 immunofluorescence intensity in assay [3] was 90.2 (inactive); in assay [4], 108 (inactive).

`OC[C@@H](O)[C@H]1NC[C@@H](O)[C@H]1O` [1,4-Dideoxy-1,4-imino-D-mannitol hydrochloride]: the cell number in assay [1] turned out to be 99.9; in assay [2], 104. Moreover, the H1.0 immunofluorescence intensity is 87.9 (inactive) in assay [3] and 90.9 (inactive) in assay [4].

On to `CN(C)CCC(c1ccc(Cl)cc1)c1ccccn1` (configuration not stated) [Chlorpheniramine], for which the values for the cell number in assay [1] and in assay [2] were 100 and 98.1, respectively. The H1.0 immunofluorescence intensity is 96.2 (inactive) in assay [3] and 105 (inactive) in assay [4].

In the case of `COc1ccc2c(c1)c(CC(=O)O)c(C)n2C(=O)c1ccc(Cl)cc1` [Indomethacin], the cell number in assay [1] is 101 ± 1.8; in assay [2], 106 ± 20. The H1.0 immunofluorescence intensity was 91.3 (inactive) in assay [3] and 102 (inactive) in assay [4].

In the case of `Cc1cccc2c3c(ccc12)C1=C(C(=O)C3=O)C(C)CO1` (configuration not stated) [Dihydrotanshinone], the cell number in assay [1] stood at 53.6; in assay [2] it was 33.6. Besides, the figures for the H1.0 immunofluorescence intensity in assay [3] and in assay [4] were 111 (inactive) and 106 (inactive), respectively.

As for `NC(=O)c1cccc(-c2cccc(OC(=O)NC3CCCCC3)c2)c1`, the values for the cell number in assay [1] and in assay [2] were 97.3 and 97.5, respectively. The H1.0 immunofluorescence intensity in assay [3] was 105 (inactive); in assay [4], 124 (inactive).

On to `CCOc1ccc2ccc(=O)oc2c1` [7-ethoxy-2H-chromen-2-one], for which the cell number in assay [1] turned out to be 99.7; in assay [2], 108. For the same compound, the H1.0 immunofluorescence intensity in assay [3] is 93.7 (inactive); in assay [4], 103 (inactive).

For `O=C(OC1CC2CC3CC(C1)N2CC3=O)c1c[nH]c2ccccc12` (configuration not stated) [Dolasetron], the cell number in assay [1] turned out to be 99.1; in assay [2], 84.3. The H1.0 immunofluorescence intensity in assay [3] is 102 (inactive); in assay [4] it was 105 (inactive).

As to `O=C1C(=Cc2ccc(O)c(O)c2)Oc2cc(O)ccc21` [Sulfuretine], the cell number is 98 in assay [1] and 102 in assay [2]. Also, the H1.0 immunofluorescence intensity in assay [3] is 93.3 (inactive); in assay [4], 99.9 (inactive).

Regarding `C=C1CCC2C(C)(CO)C(O)CCC2(C)C1CC=C1C(=O)OCC1O` (configuration not stated) [Andrographolide], the cell number worked out at 83.1 in assay [1] and 68.6 in assay [2]. Besides, the H1.0 immunofluorescence intensity is 109 (inactive) in assay [3] and 113 (inactive) in assay [4].

As for `COc1ccc(-c2ccc(N)[n+](CCCC(=O)O)n2)cc1.[Br-]`, the cell number in assay [1] was found to be 105; in assay [2] it was 97.9. Besides, the H1.0 immunofluorescence intensity was 96.2 (inactive) in assay [3] and 103 (inactive) in assay [4].

As to `CC1(C)CC1C(=O)NC(=CCCCCSCC(N)C(=O)O)C(=O)O` (configuration not stated) [Cilastatin], the cell number came out at 100 in assay [1] and 94 in assay [2]. For the same compound, the H1.0 immunofluorescence intensity in assay [3] is 101 (inactive); in assay [4] it was 119 (inactive).

Take `CC(C=CC1=C(C)CCCC1(C)C)=CC=CC(C)=CC(=O)O` [Retinoic acid]: the figures for the cell number in assay [1] and in assay [2] were 104 and 102, respectively. Further, the H1.0 immunofluorescence intensity is 95.8 (inactive) in assay [3] and 120 (inactive) in assay [4].

Take `CNC1C(OC2OC(CO)C(N)C(O)C2O)OC2CC(N)C(OC3C(N)CC(N)C(O)C3O)OC2C1O` (configuration not stated) [Apramycin]: the cell number in assay [1] was determined as 106; in assay [2], 96.3. Also, the figures for the H1.0 immunofluorescence intensity in assay [3] and in assay [4] were 98.5 (inactive) and 117 (inactive), respectively.

For `CCCCC1CCC(c2nc(-c3ccncc3)no2)CC1` (configuration not stated) [4-[5-(4-butylcyclohexyl)-1,2,4-oxadiazol-3-yl]pyridine], the figures for the cell number in assay [1] and in assay [2] were 94.1 and 98.3, respectively. Moreover, the H1.0 immunofluorescence intensity in assay [3] is 108 (inactive); in assay [4] it was 104 (inactive).

With `Cl.NCC1OC(C23CC4CC(CC(C4)C2)C3)Cc2c1ccc(O)c2O` (configuration not stated), the cell number in assay [1] came out at 73.5; in assay [2], 68.9. The H1.0 immunofluorescence intensity was 102 (inactive) in assay [3] and 129 (inactive) in assay [4].

Consider `CC(=O)Nc1ccc(CC(=O)O)cc1` [Actarit], for which the cell number in assay [1] was found to be 100; in assay [2], 103. Besides, the H1.0 immunofluorescence intensity was 97.2 (inactive) in assay [3] and 96.5 (inactive) in assay [4].

On to `COC(=O)CNC(=O)C(=O)OC` [methyl 2-(2-methoxy-2-oxoethylamino)-2-oxoacetate], for which the cell number stood at 96.5 in assay [1] and 109 in assay [2]. In addition, the H1.0 immunofluorescence intensity is 99.2 (inactive) in assay [3] and 101 (inactive) in assay [4].

As for `O=C(O)[C@@H]1C[C@H](C(=O)O)N1` [cis-Azetidine-2,4-dicarboxylic acid], the values for the cell number in assay [1] and in assay [2] were 103 and 101, respectively. Moreover, the results for the H1.0 immunofluorescence intensity in assay [3] and in assay [4] were 105 (inactive) and 109 (inactive), respectively.

For `CCCc1nc2c(C)cc(-c3nc4ccccc4n3C)cc2n1Cc1ccc(-c2ccccc2C(=O)O)cc1` [Telmisartan], the cell number in assay [1] turned out to be 99.7; in assay [2] it was 97.5. The H1.0 immunofluorescence intensity in assay [3] is 101 (inactive); in assay [4] it was 97.2 (inactive).

Take `CCN(CC)CC(=O)Nc1c(C)cccc1C.Cl` [Lidocaine hydrochloride]: the figures for the cell number in assay [1] and in assay [2] were 97.3 and 101, respectively. The H1.0 immunofluorescence intensity was 89 (inactive) in assay [3] and 94.4 (inactive) in assay [4].

As to `O=C(NC(NC(=S)Nc1ccc(F)c([N+](=O)[O-])c1)C(Cl)(Cl)Cl)C(c1ccccc1)c1ccccc1` (configuration not stated) [ATM/ATR Kinase Inhibitor], the cell number in assay [1] was found to be 62.4; in assay [2], 64.5. Moreover, the H1.0 immunofluorescence intensity in assay [3] is 112 (inactive); in assay [4], 179 (active).
